From ChEMBL document CHEMBL3988442, “University of Dundee, Small-Polar-MMV Screening Library” (2021)
Out of some 48,000 compounds screened, about 13,000 (27%) showed an effect of 50% or more. The list shows a part of the results.

What follows are compounds tested on Wolbachia pipientis (assay: Anti-Wolbachia Cell-Based Screen). Conditions: 5 µM.
Format: functional
Design: scale not given: in the data most compounds retested in dose-response had high values
`Nc1cc(C(=O)N2CCC3(CC2)Nc2ccccc2NC3=O)ccn1` was tested, and the “Percent Effect” value was 3.743%.
In the case of `COCC(=O)N1CCc2ccccc2C12CCNCC2.Cl`, the “Percent Effect” value is reported as 112.7%.
In the case of `Cc1ccccc1OCCCC(=O)NCc1ccnc(O)c1`, the “Percent Effect” value is reported as 0.1065%.
With `Cc1ncsc1CCN1CCN(C(=O)c2ccc(=O)[nH]c2)CC1` the “Percent Effect” value was 12.93%.
For `O=C(O)C(F)(F)F.O=C(O)[C@]12CCCN(Cc3ccccc3)C[C@H]1CN(c1ncccn1)C2`, the “Percent Effect” value was -10.65%.
For `CC(C)(C)c1cnc(CN2CCN(c3ncccn3)CC2)o1`, the “Percent Effect” value was -4.757%.
For `CN1CCN(Cc2n[nH]c(=O)n2CC2CCCCC2)CC1`, the “Percent Effect” value was 12.01%.
For `CN(C)CC(=O)N1CCC2(CC1)CN(c1ncccn1)CCO2.O=C(O)C(F)(F)F`, the “Percent Effect” value was -4.698%.
In the case of `O=C(c1cccc(F)c1)N(CCCO)S(=O)(=O)c1cccs1`, the “Percent Effect” value is reported as -5.785%.
In the case of `Cc1ccc(OCC2CCCN(Cc3ccc(CO)o3)C2)cc1` (stereo unspecified), the “Percent Effect” value is reported as -15.89%.
`CC(NCC1CCS(=O)(=O)CC1)c1cccc(OC(F)F)c1` (stereo unspecified) was tested, and the “Percent Effect” value was 6.07%.
In the case of `Cc1ccc(F)cc1S(=O)(=O)NCc1cccc(CS(C)(=O)=O)c1`, the “Percent Effect” value is reported as -14.38%.
`CCOCCCC(=O)Nc1cc(C(N)=O)ccc1N1CCCCC1` was tested, and the “Percent Effect” value was 2.668%.
`CC(=O)NCC(Cc1cccc(F)c1)n1cccc1` (stereo unspecified) was tested, and the “Percent Effect” value was 7.369%.
`O=C(c1ccsc1)N1CCc2c(CNc3nccs3)n[nH]c2C1` was tested, and the “Percent Effect” value was -7.215%.
For `CN1CCOC(CN(C(=O)CC2CCCC2)c2nccs2)C1` (stereo unspecified), the “Percent Effect” value was -0.02384%.
With `COc1ccc(CN(C)CC(=O)NC2(C)CCS(=O)(=O)C2)cc1F` (stereo unspecified) the “Percent Effect” value was -5.934%.
With `O=S1(=O)COCCN1CCOc1ccc(F)cc1` the “Percent Effect” value was -2.392%.
With `CNC(=O)CN1CC[C@H]2CN(C(=O)c3ccc(C)cc3)C[C@H]2C1.O=C(O)C(F)(F)F` the “Percent Effect” value was 117%.
In the case of `CN(CC(=O)N1CCCC1c1cnn(C)c1)c1ccc(Cl)cn1` (stereo unspecified), the “Percent Effect” value is reported as 7.888%.
For `CN(C)c1ccc(CC2CCN(c3cnccn3)C2)nn1` (stereo unspecified), the “Percent Effect” value was 129.7%.
In the case of `CCn1cnnc1C1CCN(C(=O)COc2ccc(Cl)cc2)CC1`, the “Percent Effect” value is reported as 6.006%.
`COCCOc1ccccc1C(=O)N(C)Cc1ncc(C)c(OC)c1C` was tested, and the “Percent Effect” value was -3.129%.
With `CSCC[C@H](N)C(=O)NCc1cc2n(n1)CCCN(C1CCCCC1)C2` the “Percent Effect” value was -4.094%.
For `Cc1nc(Nc2ccccn2)cc(C2CCCN2Cc2ncc[nH]2)n1` (stereo unspecified), the “Percent Effect” value was 129.4%.
`CC(C)c1cc(C(=O)O)nc2[nH]c(=O)[nH]c(=O)c12` was tested, and the “Percent Effect” value was 113.5%.
In the case of `CC(=O)N1CCC(Oc2ccc(C#N)cc2)CC1`, the “Percent Effect” value is reported as -9.565%.
In the case of `O=C(NCc1ccco1)[C@@H]1COC[C@H]2CN(c3ncc(F)cn3)C[C@H]21.O=C(O)C(F)(F)F`, the “Percent Effect” value is reported as 0.4075%.
For `CC(C)(C)c1n[nH]c(C2CN(CCNC3CCCCC3)CCO2)n1` (stereo unspecified), the “Percent Effect” value was -7.813%.
`COCc1cccc(NC(=O)NCc2ncc(C)c(OC)c2C)c1` was tested, and the “Percent Effect” value was -10.08%.
In the case of `Cc1nc(C)c(CC(=O)Nc2nnc(C)s2)c(=O)[nH]1`, the “Percent Effect” value is reported as -6.123%.
`N#Cc1ccc(N2CCN(c3cnccn3)CC2)c(C(F)(F)F)c1` was tested, and the “Percent Effect” value was -6.859%.
With `Cc1cccc(C(=O)N2CCCn3c(CN4CCCCC4)nnc3C2)c1` the “Percent Effect” value was -5.352%.
In the case of `N#Cc1cccnc1NCCNC(=O)N1CCCC(N2CCCC2)C1` (stereo unspecified), the “Percent Effect” value is reported as 15.17%.
In the case of `Cc1ccc(CNC(=O)NCc2cccnc2N(C)C)s1`, the “Percent Effect” value is reported as -3.895%.
In the case of `CC(C)COCC(NC(=O)c1cc[nH]n1)c1ccco1` (stereo unspecified), the “Percent Effect” value is reported as 4.731%.
In the case of `CCCc1nnc2sc(C3CCN(CCOC)CC3)nn12`, the “Percent Effect” value is reported as 91.66%.
With `CCS(=O)(=O)N1Cc2nccn2CC(COc2cccnc2)C1` (stereo unspecified) the “Percent Effect” value was -25.66%.
`Cc1cnn(-c2cncc(C(N)=O)c2)c1` was tested, and the “Percent Effect” value was -7.115%.
For `COCCN1CCN(CCCS(=O)(=O)c2ccccc2)CC1C` (stereo unspecified), the “Percent Effect” value was 8.957%.
In the case of `CC(C)N(C)S(=O)(=O)N(C)Cc1ccc2c(c1)OCO2`, the “Percent Effect” value is reported as -1.448%.
With `Cc1cccc(-c2ccc(C(=O)NCC3CCCO3)c(=O)[nH]2)c1` (stereo unspecified) the “Percent Effect” value was 118.6%.
For `COc1cccc(S(=O)(=O)NC(=O)CCC2CCCC2)c1`, the “Percent Effect” value was 93.05%.
`CO[C@@H]1CC[C@H]2[C@H]1OCCN2CCOCc1ccccc1.O=C(O)C(F)(F)F` was tested, and the “Percent Effect” value was 11.38%.
For `CCc1nccn1C1CCCN(C(=O)Cc2ccc(OC)c(F)c2)C1` (stereo unspecified), the “Percent Effect” value was -2.667%.
With `O=C(CNC(=O)C1CC1)NCC(F)(F)F` the “Percent Effect” value was -16.51%.
`CC(C)C(=O)Nc1ccc(Oc2ccc3c(c2)OCO3)nc1` was tested, and the “Percent Effect” value was 107.3%.
With `CN(C(=O)C1CCCCC1)[C@@H]1CCC[C@@H](N2CCOCC2)[C@@H]1O` the “Percent Effect” value was 5.741%.
`CC(C)[C@H]1COC(=O)N1Cc1nccn1C(C)C` was tested, and the “Percent Effect” value was -0.6769%.
In the case of `CSCCC(NC(=O)c1ccc2ccccc2n1)C(=O)NC1CC1` (stereo unspecified), the “Percent Effect” value is reported as 3.734%.
In the case of `O=C(NC1CCCN(c2ccc(OC(F)F)cc2)C1)c1cnccn1` (stereo unspecified), the “Percent Effect” value is reported as -2.478%.
